This is a sample that favours compounds with a hit; in the whole collection about 2.3% have one here.
CHO-K1 Ca antag: M1 antagonist counterscreen hit in parental CHO-K1 cells; 360,000 tested, 0.6% active; inhibition, % at 3 µM; ATP-induced calcium, Fluo-8 fluorescence; AID 602250;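 active = inhibition above a per-plate cutoff, the plate's mean sample inhibition plus 3 SD, cut at about 24% in these data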
M1 PAM: positive allosteric modulators of human M1 muscarinic receptor; P11229; CHO-K1 hM1, Fluo-8 calcium fluorescence, ACh EC20; 0% = ACh EC20, 100% = maximal ACh; activation, % at 3 µM; 360,000 tested, 0.088% active; AID 588819; in the data active = activation above about 19%, passing the limit was not always enough
Target sequence (P11229 whole entry, looked up): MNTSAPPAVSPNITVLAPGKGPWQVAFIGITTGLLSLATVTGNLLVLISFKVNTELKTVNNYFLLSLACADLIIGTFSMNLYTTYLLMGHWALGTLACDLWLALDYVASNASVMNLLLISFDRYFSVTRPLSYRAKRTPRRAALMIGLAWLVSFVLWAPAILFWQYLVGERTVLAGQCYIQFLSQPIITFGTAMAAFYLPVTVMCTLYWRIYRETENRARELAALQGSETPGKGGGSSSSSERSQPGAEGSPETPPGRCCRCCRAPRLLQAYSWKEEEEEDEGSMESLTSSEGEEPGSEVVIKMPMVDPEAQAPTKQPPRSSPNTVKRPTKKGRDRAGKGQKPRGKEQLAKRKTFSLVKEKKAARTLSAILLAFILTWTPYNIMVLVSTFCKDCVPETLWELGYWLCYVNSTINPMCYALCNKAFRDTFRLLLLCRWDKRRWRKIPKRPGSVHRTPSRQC
M1 PAM parental: counter-screen for M1 PAMs: effect in parental CHO-K1 cells; 360,000 tested, 0.02% active; ATP EC20, Fluo-8 calcium fluorescence; 0% at ATP EC20, 100% at ATP max; AID 602247; activation, % at 3 µM;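 active = activation above the run cutoff, the mean activation of all test compounds plus 3 SD, cut at about 40% in these data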;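 note: peak over basal fluorescence ratio in a 140 s read after ATP addition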
CHO-K1 Ca ag: M1 agonist counterscreen hit in parental CHO-K1 cells; Fluo-8 calcium fluorescence; scaled to maximal ATP response, vehicle zero; activation, % at 3 µM; 360,000 tested, 0.48% active; AID 602248; in the data active = activation above about 15%;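 note: untransfected CHO-K1 host cells lacking M1 receptor as counterscreen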
M1 ag: agonists of human M1 muscarinic receptor; CHO-K1 hM1, Fluo-8 calcium fluorescence, agonist mode; 0% DMSO, 100% acetylcholine EC100; activation, % at 3 µM; 360,000 tested, 0.33% active;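 active = activation above the run's mean compound activation plus 3 SD, cut at about 16% in these data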;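 note: peak over basal fluorescence ratio within a 140 s kinetic read after compound addition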
CHRM1 antagonist: antagonists of human M1 muscarinic receptor | inhibition, % at 3 µM | P11229 | 360,000 tested, 1.3% active | AID 588852 | CHO-K1 hM1, Fluo-8 calcium fluorescence, ACh EC80 antagonist;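 active = percent inhibition above its own plate's cutoff, namely the mean of that plate's compound wells plus 3 SD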;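 note: peak over basal fluorescence ratio during 140 s after agonist addition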
Numbers stand for hits; . = inactive; / = no result given.

SMILES	CHO-K1 Ca antag	M1 PAM	M1 PAM parental	CHO-K1 Ca ag	M1 ag	CHRM1 antagonist
Cc1cc(NS(=O)(=O)c2ccc(NC(=O)COc3ccc(C#N)cc3)cc2)nc(C)n1	.	.	.	.	.	.
CC(C)CCC(CCN1CCCC1)c1ccc2c(c1)OCO2 (centres undefined)	.	.	.	.	.	57
O=C(/C=C1\NC2(CCCC2)Cc2ccccc21)C(=O)N/N=C/c1ccccc1O	.	.	.	.	.	.
CCCC1=NN2C(=N)/C(=C\c3cc(C)n(Cc4ccccc4)c3C)C(=O)N=C2S1	.	.	.	27.3	59.2	77.5
COc1ccc(Nc2nc(N)nc(CSC(=S)N3CCCCC3C)n2)cc1 (centres undefined)	.	.	.	22	.	.
C=CC[n+]1c(/C=C2\C=Cc3cc(C)ccc3N2CC)ccc2ccccc21	38.1	.	.	16.0	.	53.8
CN(C)C(CNC(=O)CCc1nc2cc(Cl)ccc2n(Cc2ccccc2)c1=O)c1ccccc1 (centres undefined)	.	.	.	.	.	27
Cc1ccc(Nc2nnns2)cc1	.	.	.	.	.	.
Cc1cc(C)cc(NC(=O)C2C3C=CC4(O3)C2C(=O)N(CCCN(C)C)C4C(=O)NC2CCCC(C)C2C)c1 (centres undefined)	.	.	.	.	.	.
Cc1[nH][nH]c(=O)c1C=NCc1cccnc1	.	.	.	.	.	.
COC(=O)c1ccc(OC)c(CSc2nnc(COc3ccccc3)o2)c1	.	.	.	.	.	.
C(=C\c1ccco1)/C1=NN(c2ccccc2)C(c2ccco2)C1 (centres undefined)	.	.	.	.	.	.
CCOC(=O)Cn1cc(C#N)c(=O)[nH]c1=O	.	.	.	.	.	.
C=CC[N+]1(CC#CCOC(c2ccccc2)c2ccccc2)CCOCC1	.	.	.	.	.	49
C=CC#CC[N+]1(CC#Cc2ccccc2)CCOCC1	.	.	.	.	.	.
CCOc1ccc(CN2CCCC(CO)(Cc3ccc(F)cc3)C2)cc1 (centres undefined)	.	.	.	.	.	40.0
COc1cccc(CC(CC(=O)O)C(=O)Nc2cc(C)ccc2C)c1 (centres undefined)	.	.	.	.	.	.
Cc1ccc(CN2C(=O)C(CC(C)C)Nc3ncnc(N4CCN(c5ccccn5)CC4)c32)cc1 (centres undefined)	.	.	.	.	.	34.2
C[C@H](CO)N1C[C@H](C)[C@@H](CN(C)C(=O)c2cnccn2)Oc2cc(C#CCC3CCCC3)ccc2S1(=O)=O	.	.	.	.	.	.
CCn1c(C)c(C(C)=O)c(N2CCCC2)nc1=S	.	.	.	.	.	40
Cc1ccc(CN2CCC(c3cc(-c4ccc(Cl)cc4)n[nH]3)CC2)cc1	.	.	.	16	.	.
O=C(/C=C/c1c(F)cccc1Cl)c1ccc(O)cc1	.	.	.	.	.	.
CN(C)CCCNC(=O)N1c2ccccc2Sc2ccccc21	.	.	.	.	.	100.3
O=C(c1cc(C2CC2)nn1-c1ccccc1)N1CCN(S(=O)(=O)c2ccc(F)cc2)CC1	.	.	.	.	.	.
CC1(c2nnnn2Cc2ccccc2)CCC(=O)N1CCc1c[nH]c2ccccc12 (centres undefined)	.	/	.	.	/	/
SMILES	CHO-K1 Ca antag	M1 PAM	M1 PAM parental	CHO-K1 Ca ag	M1 ag	CHRM1 antagonist
Cc1c(Cl)cccc1NC(=S)N1CCCN(Cc2ccccc2F)C1	.	.	.	.	.	.
Cc1cn([C@H](C(=O)NCCCCCCCCCCC(=O)N2CCN(C(=O)OC(C)(C)C)CC2)[C@@H](C)O)nn1	.	.	.	.	.	.
C=CCn1c(SCC(=O)Nc2ccc(F)cc2)nc2ccccc2c1=O	.	.	.	.	.	.
COc1ccc2oc(C(=O)OCC(=O)NC3(C#N)CCCC3)c(C)c2c1	.	.	.	.	.	.
NC1=NC2OC(CO)C(O)C2O1 (centres undefined)	.	.	.	.	.	.
Cc1ccc(NC(=O)c2ccc3nc[nH]c3c2)cc1C	.	.	.	18	.	.
CN(C)c1ccc(/C=N/NC(=O)C(=O)/C=C2\NC3(CCCC3)Cc3ccccc32)cc1	.	26	.	.	.	.
N#Cc1cc(C(=O)c2ccccc2O)cn(-c2nccs2)c1=O	25	.	.	72	45	.
O=C(N/N=C/CCc1ccccc1)c1ccc(CN2c3cccc4cccc(c34)S2(=O)=O)cc1	.	.	.	.	21	.
COc1cc(C2C(C#N)=C(N)N(Nc3ccccc3)C3=C2C(=O)CC(C)(C)C3)ccc1OCc1ccccc1 (centres undefined)	.	.	.	.	.	.
CCOc1ccc(NS(=O)(=O)c2ccc(NC(=S)NC(C)=O)cc2)cc1	.	.	.	22	34	.
c1ccc2c3c([nH]c2c1)CCNC3	.	.	.	.	27	.
COc1ccccc1N1CCN(CC(=O)Nc2ccccc2C(=O)NC(C)c2ccccc2)CC1 (centres undefined)	.	.	.	.	.	35
COc1ccc(C(=O)O/N=C(\N)Cc2ccc([N+](=O)[O-])cc2)c(OC)c1	.	.	.	.	.	.
O=C(O)CC(C(=O)OCC1CCCO1)N1CCOCC1 (centres undefined)	.	.	.	.	.	.
N#Cc1ccccc1Sc1ccccc1C(=O)NCC(c1ccco1)N1CCCC1 (centres undefined)	.	.	.	.	.	37
Cc1c(C(=O)OCC(=O)N(C)c2ccccc2)oc2ccccc12	.	.	.	.	.	33.2
CN(C)S(=O)(=O)c1ccc(N2CCCC2)c(C(=O)NCC2CCCO2)c1 (centres undefined)	.	.	.	.	.	.
O=C(N/N=C/c1ccc2cccc(OCc3ccccc3)c2n1)c1ccc(Cl)cc1	.	.	.	.	.	34.4
FC(F)(F)c1cc(CCN2CCNC[C@@H]2CC2CCCCC2)cc(C(F)(F)F)c1	.	.	.	.	.	35.9
O=C(NCc1ccccc1)c1ccc(CN2CCOCC2)cc1	.	.	.	.	.	.
N=c1sccn1CC(=O)Nc1ccc(S(N)(=O)=O)cc1	.	.	.	.	.	.
CCn1c(=O)c(C(=O)NNC(=O)c2cccc(Cl)c2)c(O)c2ccccc21	.	.	.	22	21	.
CCC1(c2ccc(F)cc2)NC(=O)N(CC(=O)Nc2ccc(N3CCCCC3)cc2)C1=O (centres undefined)	.	.	.	.	16.8	.
CN1CC(=O)N/C1=N\C(=O)Nc1ccc(O)cc1	.	.	.	.	.	.
CCOC(=O)c1cc(C)n(CCCN2CCOCC2)c1C	.	.	.	.	.	35
CCc1cccc(C)c1NC(=S)NCC(c1cccnc1)N(C)C (centres undefined)	.	.	.	17.1	.	.
Cc1cc(OCC(=O)NCc2ccccn2)c2c(C)c(Cc3ccccc3)c(=O)oc2c1	.	.	.	.	.	.
Cc1ccc(S(=O)(=O)NCCNc2ccc([N+](=O)[O-])cc2)cc1	.	.	.	.	.	.
